Screening results from PubChem BioAssay.
Glyco luc inh: increase of ERlucT glycosylation luciferase signal, primary screen, N-linked glycosylation inhibitor project, D54 ERlucT cells, luminescence, set 2; D54 ERlucT glycosylation luciferase reporter, 24 h; percent of 100 nM tunicamycin response; reporter increase, % at 12.5 µM; 360,000 tested, 0.23% active; AID 588692, 2011;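 active means mean luciferase reporter signal, scaled so untreated is 0 and the glycosylation-blocking control 100, at or above a set limit in every replicate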;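 further: luciferase carries N-glycosylation sites so blocking glycosylation raises the light; 0% = median of neutral control wells and 100% = median of 100 nM tunicamycin wells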
HIV Env fusion: inhibitors of HIV-1 Env-driven cell-cell fusion, primary screen, HeLa-JRFL effector, CEM21 target cells, luciferase. inhibition, % at 12.3 µM. 360,000 tested, 1.1% active. AID 651610, 2012;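 active means mean replicate inhibition score of at least 50 and every replicate individually at or above 50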;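 further: 0% = plate neutral controls and 100% = maraviroc near 300 nM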
Shn3 inh set2: reduction of Shn3 3'UTR firefly luciferase signal, primary screen, Schnurri-3 inhibitor project, cell-based, Clone20 osteoblasts, set 2. inhibition, % at 12.5 µM. AID 588674, 2011. 360,000 tested, 0.52% active. Clone20 osteoblast Shn3 3'UTR firefly luciferase, 24 h;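 active means mean inhibition of at least 75% with every replicate also reaching 75%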;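 further: 0% = median of neutral control wells and 100% = pilot-screen positive control compound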
LMP1 NFkB inh: EBV LMP1-driven NF-kappaB luciferase reporter inhibitors, primary screen, cell-based, luminescence, single point; LMP1-induced NF-kappaB luciferase reporter cells; inhibition, % at 12.5 µM; 350,000 tested, 0.69% active; AID 504558, 2011; in the data active means inhibition above about 41%;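 further: 0% = neutral control wells and 100% = reference inhibitor control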
PAX8 inh HTS: inhibitors of PAX8-driven TPO luciferase reporter, primary screen, RMG-I cells, single concentration; 360,000 tested, 1.2% active; SteadyGlo, 24 h; AID 652154, 2013; inhibition, % at 12.6 µM;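 active means mean replicate inhibition at least 60% with every replicate also reaching 60%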;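 further: luciferase light reporting Pax8 driven TPO promoter activity; plate controls were median of neutral control wells for no effect and mitoxantrone controls for full effect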
NSD2 inh: NSD2 histone methyltransferase inhibitors, primary screen, biochemical, AlphaScreen, single concentration, set 2. Histone-lysine N-methyltransferase NSD2 (Homo sapiens), O96028. NSD2 peptide methylation, 120 min. inhibition, % at 12.5 µM. AID 743445, 2014. 310,000 tested, 0.54% active; in the data active means inhibition above about 50%
Target sequence (O96028 whole entry, looked up): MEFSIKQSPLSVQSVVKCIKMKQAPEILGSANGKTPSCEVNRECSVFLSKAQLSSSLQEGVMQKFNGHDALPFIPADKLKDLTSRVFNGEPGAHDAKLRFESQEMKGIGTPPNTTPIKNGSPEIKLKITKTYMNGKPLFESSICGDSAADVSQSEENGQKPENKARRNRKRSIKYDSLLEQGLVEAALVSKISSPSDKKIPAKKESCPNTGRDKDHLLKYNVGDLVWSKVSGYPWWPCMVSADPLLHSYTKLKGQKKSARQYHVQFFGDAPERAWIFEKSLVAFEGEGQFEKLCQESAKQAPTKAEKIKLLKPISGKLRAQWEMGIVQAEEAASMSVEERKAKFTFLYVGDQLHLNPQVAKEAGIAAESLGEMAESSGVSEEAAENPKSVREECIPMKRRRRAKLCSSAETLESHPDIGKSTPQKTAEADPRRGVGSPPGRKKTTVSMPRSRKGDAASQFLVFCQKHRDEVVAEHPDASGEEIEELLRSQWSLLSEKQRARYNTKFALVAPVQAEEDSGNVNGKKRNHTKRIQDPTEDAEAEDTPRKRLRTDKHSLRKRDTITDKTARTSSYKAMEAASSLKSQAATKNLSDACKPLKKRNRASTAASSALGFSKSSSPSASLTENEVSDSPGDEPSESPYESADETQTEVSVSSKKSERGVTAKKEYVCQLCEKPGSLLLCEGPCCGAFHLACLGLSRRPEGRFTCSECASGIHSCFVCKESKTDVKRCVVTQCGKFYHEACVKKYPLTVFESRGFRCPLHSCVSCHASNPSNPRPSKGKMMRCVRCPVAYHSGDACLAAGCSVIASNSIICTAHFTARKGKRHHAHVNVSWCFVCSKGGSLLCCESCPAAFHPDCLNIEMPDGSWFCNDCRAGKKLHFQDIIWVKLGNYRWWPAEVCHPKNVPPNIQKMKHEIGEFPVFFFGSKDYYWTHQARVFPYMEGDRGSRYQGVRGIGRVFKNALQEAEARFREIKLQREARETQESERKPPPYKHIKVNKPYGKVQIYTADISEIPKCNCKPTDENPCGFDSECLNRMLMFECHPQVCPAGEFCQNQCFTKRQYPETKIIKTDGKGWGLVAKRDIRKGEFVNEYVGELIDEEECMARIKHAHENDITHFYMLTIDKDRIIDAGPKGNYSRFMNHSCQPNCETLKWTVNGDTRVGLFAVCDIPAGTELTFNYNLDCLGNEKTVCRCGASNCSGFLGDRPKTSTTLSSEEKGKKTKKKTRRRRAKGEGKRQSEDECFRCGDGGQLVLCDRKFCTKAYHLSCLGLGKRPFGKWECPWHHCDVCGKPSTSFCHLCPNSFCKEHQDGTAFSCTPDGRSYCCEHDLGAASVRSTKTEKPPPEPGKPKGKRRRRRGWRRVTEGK
* hit, by the source's call; i = inactive; ? = inconclusive; / = not tested or not shown; [ ] = another dose, or the depositor's remark. This is a sample that favours compounds with a hit; in the whole collection about 2.8% have one here.

SMILES | Glyco luc inh | HIV Env fusion | Shn3 inh set2 | LMP1 NFkB inh | PAX8 inh HTS | NSD2 inh
CCCCCCn1c2c(c(=N)c3c1CCC3)CCC2 | 12.9 | 81.4* | 70.4 | ? | / | -3.0
COc1ccc(F)cc1-c1cc(NC=O)c2ncc(-c3cccc(C(=O)N(C)C)c3)n2c1 | 9.4 | 15.4 | 5.3 | / | 67.6* | 4.4
CN1C[C@@H]2[C@@H]3C(=O)N(Cc4ccccc4)C(=O)[C@@H]3[C@](Cc3ccccc3)(C1=O)N2C(=O)c1ccc(C(F)(F)F)cc1 | 2.1 | 16.2 | -33.3 | -1.9 | -1.7 | /
CC(C)NC(=O)N(C)C[C@H]1Oc2c(NC(=O)C3CC3)cccc2C(=O)N([C@H](C)CO)C[C@H]1C | / | 0.6[16.7 µM] | / | / | -15.8 | /
COc1cccc(N2CCN(C(=O)c3ccc(CS(=O)c4ccc(Cl)cc4)o3)CC2)c1 (stereo not drawn) | 23.3 | -195.1 | 26.9 | -1.7 | 38.1 | 7.1
C=C(C(=O)c1ccccc1)C(C(=C)C(=O)c1ccccc1)c1ccc(OC)cc1 | -16.7 | -116.8 | 96.7* | 16.7 | 116.8* | -1.3
CCCN1[C@@H]2Cn3c(ccc(-c4ccc(F)cc4)c3=O)[C@H]1[C@@H](C(=O)NCCOC)[C@@H]2CO | / | 10.2[16.7 µM] | / | / | / | /
CNCc1ccccc1Sc1cc(O)ccc1O | 4.0 | 5.5 | -10.3 | -4.5 | 0.4 | 49.6
O=C1ON=C(c2ccccc2[N+](=O)[O-])/C1=C/c1cccc([N+](=O)[O-])c1O | -0.4 | / | 4.9 | 71.3* | 2.6 | -4.5
COc1cccc(CNC(=O)CCC2CCCN(C/C=C/c3ccccc3OC)C2)c1 (stereo not drawn) | -2.5 | 27.8 | -24.0 | -6.3 | 17.1 | 1.6
C[C@H]1CN([C@@H](C)CO)C(=O)c2cc(NC(=O)Nc3ccc4c(c3)OCO4)ccc2O[C@H]1CN(C)S(=O)(=O)c1ccc(Cl)cc1 | / | 64.9*[16.7 µM] | / | / | / | /
C[C@H](CO)N1C[C@H](C)[C@@H](CN(C)C(=O)CN(C)C)Oc2ncc(-c3ccc(F)cc3)cc2C1=O | / | -17.4[16.7 µM] | / | / | / | /
COc1ccc(NC(=O)N(C)C[C@@H]2Oc3cc(C#CCN(C)C)ccc3S(=O)(=O)N([C@@H](C)CO)C[C@H]2C)cc1 | / | -16.8[16.7 µM] | / | / | / | /
C=C1CC(COc2cc(=O)oc3ccccc23)(c2ccccc2)OC1=O (stereo not drawn) | -19.0 | -83.6 | 97.3* | 67.0* | 25.4 | -2.5
COc1ccc2c3c(n(C)c2c1)[C@@H](CO)N(C(=O)C1CC1)CC31CCN(Cc2cccc(F)c2)CC1 | / | / | / | / | 34.9 | /
COCCn1c(SCC(=O)N2CCC(C)CC2)nc2ccccc2c1=O | 0.2 | 11.1 | -5.7 | -2.7 | / | -0.9
CCCCCn1ccc(=O)c2c(C(F)(F)F)nccc21 | -3.5 | 50.8* | 64.0 | 21.0 | -0.3 | 0.3
COc1cc2c(cc1OC)C(c1ccc(-c3cc(Cl)ccc3Cl)o1)=NCC2 | -2.6 | / | 48.8 | 16.4 | / | /
Cc1ccc(C(=O)O)cc1-c1ccc(C=C2C(=O)c3ccccc3C2=O)o1 | 1.0 | 25.3 | -13.7 | -3.0 | 24.9 | 54.5*
CCOC(=O)C1CCCCN1C(=O)CCc1c(C)nc2cc(-c3ccccc3)nn2c1C (stereo not drawn) | -5.3 | 60.7* | 15.2 | 16.9 | -30.2 | /
Fc1cc(F)c(F)c(SCCc2ccncc2)c1F | -0.2 | ? | 87.4* | 0.9 | / | /
S=C(Nc1ccccc1)N1CCCCCC1 | 0.0 | -68.1 | 9.5 | 1.5 | -16.2 | 0.5
c1ccc2nc(-c3ccc(N4CCOCC4)cc3)ccc2c1 | -19.0 | -252.1 | 55.2 | 66.2* | / | -2.1
CC(=NNC(=S)Nc1ccccc1)c1ccccn1 | -8.9 | 14.5 | 79.7 | 71.7* | 29.4 | 24.0
CC(C)C[C@@H](COCc1cccc(C(F)(F)F)c1)N1CCN(C(=O)c2ccc(C(F)(F)F)cc2)CCC1=O | / | 62.1* | / | / | 32.3 | /
SMILES | Glyco luc inh | HIV Env fusion | Shn3 inh set2 | LMP1 NFkB inh | PAX8 inh HTS | NSD2 inh
CCOc1ccccc1NC(=O)c1nc(S(=O)(=O)Cc2cccc(C)c2)ncc1Cl | -10.9 | -21.1 | 97.6* | 66.3* | 132.3* | 0.7
CNC[C@@H]1Oc2ncc(C#CC3(O)CCCC3)cc2C(=O)N([C@H](C)CO)C[C@@H]1C | / | -15.9[16.7 µM] | / | / | -14.8 | /
CCOC(=O)c1c(C)oc2c1c(C=NCCO)c(O)c1ccccc12 | 3.6 | 34.9 | 27.7 | -2.6 | 33.2 | 100.6*
O=C(C[C@H]1CC[C@H]2[C@@H](COC[C@@H](O)CN2Cc2ccc(Oc3ccccc3)cc2)O1)N1CCCCC1 | / | / | / | / | 99.8* | /
N#C[C@@H]1[C@H](c2ccc(C3=CCCC3)cc2)[C@H](CO)N1C(=O)C1CCC1 | / | 17.9[16.7 µM] | / | / | -5.2 | /
CO[C@@H]1CN(C)C(=O)c2cc(NC(C)=O)ccc2OC[C@H](C)N(Cc2ccccc2F)C[C@H]1C | / | 4.5[16.7 µM] | / | / | / | /
C[C@@H]1CCCCO[C@H](CN(C)S(=O)(=O)c2ccccc2)[C@H](C)CN([C@H](C)CO)C(=O)c2cc(NS(=O)(=O)c3ccc(Cl)cc3)ccc2O1 | / | 39.8[16.7 µM] | / | / | 46.1 | /
COc1ccc(CNC(=O)C[C@H]2C[C@@H]3c4cc(NC(=O)CN(C)C)ccc4O[C@@H]3[C@H](CO)O2)cc1 | / | -12.6[16.7 µM] | / | / | -16.0 | /
COc1ccc2[nH]c3c(=O)n(CCCCC(=O)N4CCC(C(N)=O)CC4)c(=S)[nH]c3c2c1 | 2.8 | / | -21.0 | 65.1* | / | 1.6
O=[N+]([O-])c1cccc(-c2nnc(-c3ccc4c(c3)OCO4)o2)c1 | -5.5 | -33.4 | -60.2 | -30.6 | 143.8* | 0.8
C[C@@H]1CN([C@H](C)CO)C(=O)c2cc(NS(=O)(=O)c3ccc(F)cc3)ccc2O[C@@H](C)CCCCO[C@@H]1CN(C)C(=O)CCCN(C)C | / | 9.9[16.7 µM] | / | / | -17.4 | /
Cc1nc2ccc(NS(=O)(=O)c3ccc(C)c(C)c3)cc2s1 | -0.3 | 71.4* | 77.4 | 21.7 | 24.0 | 2.7
COc1ccc2c(COC(=O)CNC(=O)C34CC5CC(CC(C5)C3)C4)cc(=O)oc2c1 | 1.1 | / | -6.9 | -0.3 | 121.5* | -1.3
CCC(=O)Nc1ccc(N2CCN(C(=O)c3ccccc3C)CC2)cc1 | -1.6 | 3.4 | 0.9 | -2.7 | / | 2.3
COc1cc2cc(c1Cl)N(C)C(=O)CC(OC(=O)C(C)N(C)C(C)=O)C1(C)OC1C(C)C1CC(O)(NC(=O)O1)C(OC)C=CC=C(C)C2 (stereo not drawn) | 0.8 | -6.1 | 4.0 | 0.4 | 74.2* | 13.2
CCCCNC(=S)N1CCn2cccc2C1c1ccc(F)cc1 (stereo not drawn) | -7.0 | 58.1* | 8.3 | 9.7 | -13.0 | 30.8
C=CCn1c(-c2ccc(Cl)cc2Cl)csc1=Nc1ccc(NC(C)=O)cc1 | / | / | / | / | / | 7.3
C[C@@H]1CN([C@@H](C)CO)C(=O)c2cc(NC(=O)Nc3ccccc3)ccc2O[C@@H]1CN(C)Cc1ccc(C(=O)O)cc1 | / | / | / | / | 4.6 | /
C[C@H](CO)N1C[C@H](C)[C@H](CN(C)S(=O)(=O)c2ccc(F)cc2)Oc2ccc(NS(=O)(=O)c3ccccc3)cc2CC1=O | / | 85.6*[16.7 µM] | / | / | -3.8 | /
